Experimental findings from PubChem BioAssay (NCI) are described below.

Several values for one entry are separate records, joined by “and”; a condition that tells them apart may be missing. Equal entries are not always repeated. This is part of a sample that, as a whole, favours compounds with a hit. Of some 83,000 tested, about 20% had one in any assay.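 A percent growth of 40 corresponds to 60% growth inhibition; 0 means no net growth; -100 means all cells died. Active threshold: below 10.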 Activity calls are given as the source filed them.

For the test, the system named is MDA-MB-468 breast. The test is described as follows: NCI-60 one-dose screen, 48 h (100 = growth as untreated, 0 = no growth, -100 = all killed). Particulars: 10 µM unless noted.
For the compound `C[C@H]1[C@H](C)CC[C@]2(C(=O)N3CCN(C)CC3)CC[C@]3(C)C(=CC[C@@H]4[C@@]5(C)C/C(=C/c6ccco6)C(=O)C(C)(C)[C@@H]5CC[C@]43C)[C@H]12`, the growth is 19.2% [100 µM] (inactive).
In the case of `CN[C@@H]1C[C@H]2O[C@@](C)([C@@H]1OC)n1c3ccccc3c3c4c(c5c6ccccc6n2c5c31)C(=O)N[C@H]4O` it was -56.3% (active); in that of `CCCCCCCCCCCCCCCCCCOc1ccccc1CCCOP(=O)(O)OCC[N+](C)(C)C`, 77.3% (inactive).
With `CCCCCCCN(CCCCCCC)C(=N)c1ccc(OC)c2ccccc12` the figure was -85% (active); with `COc1ccc(CNCCCN2C(=O)c3ccc4c5c(ccc(c35)C2=O)C(=O)N(CCCNCc2ccc(OC)c(OC)c2OC)C4=O)c(OC)c1OC`, -94.8% (active); with `NC(=O)n1c(=O)n(-c2cccc(C(F)(F)F)c2)c(=O)c2cc(-c3ccc(F)cc3F)ccc21`, -8.88% (active).
In the case of `COc1cc(C(=O)/C=C/c2ccc(OCCCCCC[P+](c3ccccc3)(c3ccccc3)c3ccccc3)cc2)cc(OC)c1OC` it was -58.6% (active).
`Nc1ccc(N=Nc2ccc(S(=O)(=O)O)cc2)cc1S(=O)(=O)O`: the growth was 150% (inactive) and 75.5% (inactive).
With `Cc1nc2ccc(-n3ncc(C(=O)c4cc5ccccc5[nH]4)c3N)cc2[nH]1` the figure was 68.2% (inactive); with `CCCCCCCCCCCCCCCCC(Br)C(=O)O` (configuration not stated), 96% (inactive).
With `N#C/C(=C/C=C/c1cccc(Cl)c1)S(=O)c1ccccc1` (configuration not stated), the growth is -46% (active).
With `CC(C)(C)OC(=O)N1CCc2c(sc3ncnc(N/N=C/c4ccc(Br)cc4)c23)C1` the figure was 24.9% (inactive).
For `CS(=O)(=O)C1=CN(CCO)C(=O)N2CCCN=C12`, the growth is 93.3% (inactive).
Take `O=C(CCc1ccccc1)N1CCN(C(=O)CCc2ccccc2)CC1`: the growth is 111% (inactive).
With `Cc1[nH]c2ccccc2c(=O)c1CC=C(Cl)Cl`, the growth was -43.2% (active).
With `Nc1cc(N)c(N=Nc2ccc(S(=O)(=O)O)cc2)cc1N=Nc1ccc(-c2ccc(N=Nc3ccc(O)c(C(=O)O)c3)cc2)cc1` the figure was 97.6% (inactive); with `CCOCCC(=O)O`, 99.2% (inactive).
With `C=C(C)[C@@H]1CC[C@]2(C(=O)OCCOCCOCC[P+](c3ccccc3)(c3ccccc3)c3ccccc3)CC[C@]3(C)[C@H](CC[C@@H]4[C@@]5(C)CC[C@H](OC(=O)C(Cl)Cl)C(C)(C)[C@@H]5CC[C@]43C)[C@@H]12` the figure was -53.7% (active); with `C/C(Nc1ccc(Cl)c(Cl)c1)=C1\CCOC1=O`, 70.5% (inactive); with `O=C1c2ccccc2C(=O)c2c1cccc2-n1nnc2ccccc21`, 109% (inactive).
As to `COc1ccc(-c2ccc(C)n2-c2ccc(-c3nc4cc(Cl)ccc4s3)cc2)cc1`, the growth is -30.7% (active).
With `O=C(O)C(c1ccccc1)C(O)c1ccccc1` (configuration not stated) the figure was 101% (inactive).
In the case of `COC(=O)[C@]12CC[C@@H](C)[C@H](C)[C@@H]1C1=CC(=O)[C@@H]3[C@@]4(C)C[C@@H](OC(C)=O)[C@H](OC(C)=O)[C@@](C)(COC(C)=O)[C@@H]4C(=O)C[C@@]3(C)[C@]1(C)CC2` it was 35.3% (inactive).
In the case of `CO[C@H]1CC(O[C@@H]2/C(C)=C/C[C@@H]3C[C@@H](C[C@]4(C=C[C@H](C)[C@@H](C5CCCCC5)O4)O3)OC(=O)[C@@H]3C=C(C)[C@@H](O)[C@H]4OC/C(=C\C=C\[C@@H]2C)[C@]43O)O[C@@H](C)C1O[C@H]1C[C@H](OC)[C@@H](O)[C@H](C)O1` (some centres not stated) it was -72.5% (active).
Turning to `COc1ccc(COc2cc3oc(=O)c4cc(C(C)O)ccc4c3cc2OC)cc1` (configuration not stated), the growth is 41% (inactive).
`CCCCNc1nc(NN2C(=O)c3cccc4cccc(c34)C2=O)nc(-n2cnc3ccccc32)n1`: the growth was 92.7% (inactive).
With `Cc1sc2nc(NCCc3c[nH]c4ccc(Cl)cc34)[nH]c(=O)c2c1C` the figure was 4.19% (active).
In the case of `COc1ccc2c(c1)C1=NN(C(=O)CO)[C@H](c3ccc(OC(F)(F)F)cc3)[C@@H]1CC2` it was 117% (inactive); in that of `COc1ccc(Nc2nn3c(C)cc(C)nc3c2C(=O)Nc2ccc(C)cc2)c(OC)c1`, 91.6% (inactive).
In the case of `Cc1ccc(Sc2oc(-c3ccc(C)cc3)nc2[P+](c2ccccc2)(c2ccccc2)c2ccccc2)cc1` it was -36.5% (active); in that of `CCCCOC(=O)c1ccccc1O`, 95.7% (inactive); in that of `OC1CSSC1Cn1cnc2c(Nc3ccc(F)c(Cl)c3)ncnc21` (configuration not stated), 2.83% (active).
